# The whole screen tested about 130,000 compounds, of which about 2,500 (1.9%) were called active.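 Rule for the calls: active = signal ratio slope over the read window, or its plate-corrected B-score, at least 3 SD from the plate mean, either direction; inactive = the rest.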 What follows is part of a selection rich in actives, with near analogues and random picks from the rest.
# Target: ATP-sensitive inward rectifier potassium channel 1 (Homo sapiens) (UniProt P48048)
# Assay: Kir1.1 channel activity modulation, library screen – cell-based, thallium flux, MLSMR library, primary screen (AID 1918);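 note: B-score of the F/F0 ratio slope over 7 to 12 s after thallium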
# Conditions: Tet-inducible ROMK, thallium flux fluorescence; at 10 µM; actives lie on both sides
# ATP-sensitive inward rectifier potassium channel 1 (Homo sapiens), sequence (P48048 whole entry, looked up): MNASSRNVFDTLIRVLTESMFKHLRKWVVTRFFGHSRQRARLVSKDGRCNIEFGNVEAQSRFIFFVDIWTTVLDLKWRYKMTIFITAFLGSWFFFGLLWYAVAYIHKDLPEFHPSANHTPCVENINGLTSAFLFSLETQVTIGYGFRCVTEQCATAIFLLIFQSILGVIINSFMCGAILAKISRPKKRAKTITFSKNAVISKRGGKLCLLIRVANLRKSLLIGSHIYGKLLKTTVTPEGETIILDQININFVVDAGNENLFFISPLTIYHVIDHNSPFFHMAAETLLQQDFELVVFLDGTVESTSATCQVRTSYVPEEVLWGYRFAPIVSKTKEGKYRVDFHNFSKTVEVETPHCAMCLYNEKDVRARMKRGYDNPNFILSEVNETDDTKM
row,SMILES,B-score
1,COc1ccc(C)cc1NC(=O)c1[nH]c(C)c(C(C)=O)c1C,-0.381 (inactive)
2,O=C(CN1C(=O)NC(Cc2ccccc2)(Cc2ccccc2)C1=O)NCC1CCCCC1,-4.09 (active)
3,C[C@H](NC(=O)c1ccccc1Cl)C(=O)OCCOc1cccc(Cl)c1,0.0242 (inactive)
4,CNC(=O)/C(C#N)=C/c1c(F)cccc1Cl,-5.65 (active)
5,Cc1cccc(NC(=S)Nc2ccc(Cl)c(Cl)c2)c1,0.116 (inactive)
6,Cc1ccc(/C=C(\C#N)C(=O)Nc2cccc3ncccc23)o1,-0.963 (inactive)
7,Cc1ccc(CNC(=O)C2CCCN(S(C)(=O)=O)C2)cc1 (configuration not stated),0.0583 (inactive)
8,O=C(/C=C/c1ccccc1[N+](=O)[O-])OC1CCCCC1=O (configuration not stated),0.69 (inactive)
9,O=C(CN1CCN(S(=O)(=O)/C=C/c2ccccc2)CC1)Nc1ccc(N2CCOCC2)cc1,1.12 (inactive)
10,O=C1Nc2ccc(Br)cc2/C1=N/N=C/C1=C(N2CCOCC2)C(=C\c2ccccc2)/CC1,1.2 (inactive)
11,CCc1nc2ccccc2c(C(=O)NCc2ccc(OC)cc2)c1C,0.0138 (inactive)
12,COc1ccc2c(c1)CCC/C2=N\OC(=O)c1ccccc1F,-0.245 (inactive)
13,CCNC(=O)COC(=O)/C=C/c1c(C)nn(Cc2cccc(OC)c2)c1Cl,-0.509 (inactive)
14,Cc1ccc(S(=O)(=O)N(C)C2(C)CCS(=O)(=O)C2)cc1 (configuration not stated),1.47 (inactive)
15,CCOC(=O)c1sc(NC(=O)COc2ncnc3ccccc23)c(C(=O)OCC)c1C,0.196 (inactive)
16,O=c1[nH]c(N2CCN(Cc3ccc4c(c3)OCO4)CC2)nc2c1CCCC2,-1.42 (inactive)
17,Cc1cc(-c2csc(N)n2)c(C)n1Cc1ccccc1,-1.12 (inactive)
18,O=C(CN(C(=O)c1csnn1)c1cccc(F)c1)NCc1ccc(F)cc1,0.442 (inactive)
19,COc1cccc(NC(=O)COC(=O)CCOc2ccccc2OC)c1,2.55 (inactive)
20,CCCC(c1nnnn1C(C)(C)C)N1CCN(Cc2ccccc2)CC1 (configuration not stated),-13.3 (active)
21,N#C/C(=C\C1=C(N2CCOCC2)C(=C\c2ccccc2)/CC1)C(=O)Nc1ccccc1F,-3.73 (active)

row,SMILES,B-score
1,O=C(COc1ccccc1)Nc1ccc(N2CCN(C(=O)c3cccs3)CC2)cc1,-0.916 (inactive)
2,CNC(=S)NNC(=O)c1cccn(Cc2ccccc2)c1=O,0.643 (inactive)
3,Fc1ccc2[nH]c3c(N4CCN(Cc5ccc6c(c5)OCO6)CC4)ncnc3c2c1,-3.14 (active)
4,Cc1ccc(C(NC(=O)N2CCCC2)C(Cl)(Cl)Cl)cc1F (configuration not stated),0.515 (inactive)
5,O=[N+]([O-])c1ccc(N=Cc2c(O)ccc3ccccc23)cc1,-4.23 (active)
6,Cc1ccc2c(=O)oc(N(C)C)nc2c1,2.36 (active)
7,CCOC(=O)C(C)Oc1cccc2c(=O)n(CC(=O)NCCc3ccc(OC)c(OC)c3)ccc12 (configuration not stated),-0.831 (inactive)
8,COC(=O)c1ccccc1NC(=O)C1CC(=O)N(c2ccc(OC)cc2)C1 (configuration not stated),0.403 (inactive)
9,CCOc1ccc2nc(N3CCCN(C(=O)Nc4ccccc4C)CC3)c(C#N)cc2c1,-5.81 (active)
10,Cc1cc(C)nc(Nc2cc([N+](=O)[O-])ccc2C)n1,-0.867 (inactive)
11,O=C(NC(=S)Nc1ccc(S(=O)(=O)N2CCOCC2)cc1)c1ccccc1[N+](=O)[O-],-0.648 (inactive)
12,CC(=O)Nc1ccc(S(=O)(=O)N(C)c2ccc(OCC(=O)OCC(=O)N3CCCCC3)cc2)cc1,0.712 (inactive)
13,COc1cc(NC(=O)COc2ccccc2Cl)ccc1NC(=O)C(C)C,-0.0152 (inactive)
14,CCc1ccc(-n2c(=S)sc3c(=O)n(-c4ccccc4OC)c(=S)[nH]c32)cc1,0.222 (inactive)
15,CN(C)C(=O)c1cccn(Cc2cccc(C(F)(F)F)c2)c1=O,0.481 (inactive)
16,Cc1[nH]c2ccccc2c1/C=C(/C#N)C(=O)NC(C)C,0.27 (inactive)
17,CN(C)c1ccc(/C=N\S(=O)(=O)c2ccccc2)cc1,0.722 (inactive)
18,N#Cc1c(-c2ccc(F)cc2)nc(-c2ccccc2)[nH]c1=O,-1.43 (inactive)
19,CCOC(=O)C1=C(C)N=c2s/c(=C\C(=O)OC)c(=O)n2C1c1ccc(OC)cc1 (configuration not stated),-6.39 (active)
20,Cc1cc(NC(=O)OC(C)C)ccc1-c1ccc(NC(=O)OC(C)C)cc1C,0.938 (inactive)
21,O=C(c1ccc2c(c1)C(=O)N(c1ccc(Cl)cc1)C2=O)N1CCN(c2ccccn2)CC1,0.202 (inactive)

row,SMILES,B-score
1,NC1=NC(=O)C(Cc2cccc(Cl)c2)S1 (configuration not stated),-2.18 (inactive)
2,O=C(NCc1nnc(SCC(=O)N2CCC(Cc3ccccc3)CC2)o1)c1ccco1,-0.765 (inactive)
3,O=C(CSc1nnnn1-c1ccc(O)cc1)N1N=C(c2ccc3ccccc3c2)CC1c1ccccc1 (configuration not stated),0.13 (inactive)
4,CCOc1ccccc1N1CCN(C(=O)COc2ccc3c(C)cc(=O)oc3c2)CC1,0.824 (inactive)
5,Cc1ccc(S(=O)(=O)C2(S(=O)(=O)c3ccc(C)cc3)CCCC2)cc1,3.4 (active)
6,COc1ccccc1N1CCN(C(=O)c2ccc(Cl)c(S(=O)(=O)N3CCCC3)c2)CC1,-0.388 (inactive)
7,CC1CCCN(S(=O)(=O)c2ccc(N(C(=O)c3cnccn3)C(C(=O)NC3CCCCC3)c3cccs3)cc2)C1 (configuration not stated),-3.38 (active)
8,CCC(C)(C)NC(=O)C(c1cccc(OC)c1OC)N(CC(C)C)C(=O)CCC(=O)Nc1cc(C)on1 (configuration not stated),-1.25 (inactive)
9,CN(/C(=N/S(=O)(=O)c1cccs1)c1ccccc1)c1ccc(O)cc1,0.111 (inactive)
10,CSc1cc(C)[nH]c(=O)n1,0.14 (inactive)
11,O=C(Cn1ncc(N2CCCC2)c(Br)c1=O)c1ccc(Cl)cc1,-0.342 (inactive)
12,N#C/C(C(=S)Nc1ccccc1)=C1/NN=C(N2CCOCC2)N1c1ccccc1,0.219 (inactive)
13,Cc1ccc(N2C(=O)SC(N(CC(=O)O)c3ccc(C)cc3)C2=O)cc1 (configuration not stated),0.244 (inactive)
14,Nc1nnn(CC(=O)N/N=C/c2ccc(O)cc2)n1,0.102 (inactive)
15,O=c1[nH]c(-c2ccccc2)c(-c2ccccc2)[nH]1,-0.0963 (inactive)
16,CS(=O)(=O)N(Cc1ccccc1Cl)c1ccc(C(=O)NCc2cccnc2)cc1,-0.455 (inactive)
17,CCCN(CCC)CC(O)COc1ccccc1C(=O)Nc1ccccc1 (configuration not stated),-3.37 (active)
18,CCS(=O)(=O)C1=NSC2=NC(=O)/C(=C\c3cc(C)n(-c4cccc(OC)c4)c3C)C(=N)N21,1.02 (inactive)
19,CNC(=O)C(=O)N/N=C/c1ccccn1,1.14 (inactive)
20,CCN(CCn1cccn1)Cc1cn[nH]c1-c1ccc(OC)cc1F,0.488 (inactive)
